Laboratory results published in ChEMBL document CHEMBL3988442, “University of Dundee, Small-Polar-MMV Screening Library” (2021).
About 13,000 (27%) of roughly 48,000 compounds showed an effect of 50% or more. This is one part of the list.

These compounds were tested on Wolbachia pipientis (assay: Anti-Wolbachia Cell-Based Screen). Settings: 5 µM.
Type: functional
Parameters: scale not given: in the data most compounds retested in dose-response had high values

Compound	Percent Effect [%]
COCCNC(=O)C(C)N1CCN(C)CC1.O=C(O)C(=O)O (centres undefined)	114.3
O=C(Cc1ccsc1)N1C[C@@H]2COC[C@]2(COCc2cccnc2)C1.O=C(O)C(F)(F)F	-1.782
Cn1ccc(C(=O)NC2CCC23CCN(Cc2cnn(C)c2)CC3)c1.O=C(O)C(F)(F)F (centres undefined)	118.5
CNc1cc(C)nc(C2COCCN2Cc2csc(C)n2)n1 (centres undefined)	118.8
CS(=O)(=O)CC(=O)N1C[C@H]2CCC[C@@]2(COCc2ccncc2)C1.O=C(O)C(F)(F)F	108.3
CCCN(Cc1cnn(C)c1)S(=O)(=O)c1cccc(F)c1C#N	103.9
N[C@@H]1CCN(Cc2cccc(N3CCOCC3)c2)C[C@H]1O	-37.83
COc1ncnc2c1CCN(Cc1nccs1)CC2.O=C(O)C(F)(F)F	2.06
Cc1nsc(N2CCCN(c3nc(C4CC4)ns3)CC2)n1	3.492
CN1CC2(CCN(C(=O)c3ccc4nonc4c3)CC2)CC1=O	-11.27
O=C(c1cc2c(s1)CCC2)N1CCCCC1Cn1cccn1 (centres undefined)	-2.201
Cc1ccc(OC2(C(=O)O)CCN(C(=O)c3ccccc3F)CC2)cn1	-3.687
COc1ccc(CNC(=O)CNc2cc3c(cc2Cl)OCCCO3)cc1	0.3306
CNS(=O)(=O)c1cccc(C(=O)N(C)Cc2ccsc2)c1	124.1
Cc1cc(C)n(C(=O)Cn2nc(C)c(I)c2C)n1	66.77
c1cnnc(N2CCCC(NCc3ccncc3)C2)c1 (centres undefined)	0.6717
N[C@H]1CN(C(=O)CCC(F)(F)F)C[C@@H]1c1ccccc1	7.576
COc1ccc(F)cc1C(=O)N1C[C@H]2CC[C@@H]1CN(c1ncccn1)C2	11.2
Cc1nc(CNCC2CCCN(C(=O)OC(C)(C)C)C2)cs1 (centres undefined)	4.206
CC(=O)N1CCCC2(CN(Cc3ccc(F)cc3)CCO2)C1.O=C(O)C(F)(F)F (centres undefined)	-7.517
Cc1ccc(CN2CC[C@H]3CO[C@H](CN(C)Cc4ccco4)[C@H]3C2)s1.O=C(O)C(F)(F)F.O=C(O)C(F)(F)F	10.16
Cn1nccc1C1CCN(Cc2ccn(-c3ccccc3)n2)CC1	-5.293
CCC1COCCN1C(=O)CNC(=O)c1ccc2c(c1)CCC2 (centres undefined)	-1.675
Cc1nnc(N2CCCC3(CN(Cc4ccc(C)s4)CCO3)C2)o1.O=C(O)C(F)(F)F.O=C(O)C(F)(F)F (centres undefined)	-0.4451
c1ccc(CN2C[C@@H]3CC[C@H](C2)N(Cc2nnc(C4CC4)o2)C3)cc1	-6.562
c1ccc(Cn2ccnc2CN2CCOC(Cn3cccn3)C2)cc1 (centres undefined)	5.197
Clc1ccc(C2NCCc3cc4c(cc32)OCCO4)cc1 (centres undefined)	60.9

Compound	Percent Effect [%]
CCCN1CCCN(C(=O)C(CC)N2CCCC2=O)CC1 (centres undefined)	-5.426
Cc1ccc(N2C[C@H](C)[C@]3(CCN(c4cccnc4)C3=O)C2)nn1.O=C(O)C(F)(F)F.O=C(O)C(F)(F)F	82.56
O=C(NC[C@]1(O)CN(Cc2ccccc2F)C[C@H]1O)c1ccccn1	-4.429
O=C(NC[C@H]1CC[C@H](c2ccnc3ncnn32)CC1)C1CC1	132.8
COCCN(Cc1ccsc1)C(=O)c1c(C)cc(C)[nH]c1=O	-10.51
CCCc1nnc(N2CCC(C3CCN(C)CC3)CC2)o1	-0.3277
COc1cccc(COCC(O)CN2CC(n3cccn3)C2)c1 (centres undefined)	-10.3
COCCN(C)C(=O)Nc1ccc2c(ccn2CC(=O)N(C)C)c1	5.654
Cl.Cl.O=C([C@H]1CCCN1)N1CC2(CCNCC2)c2cc(Cl)ccc21	99.27
CN(C(=O)CSc1ncc[nH]1)C1CC1	109.9
CCOCCC(=O)N1CCCC(c2ncc[nH]2)C1 (centres undefined)	-13.21
Cn1nc(CN2CCCC2)c2c1CN(C(=O)c1cccnc1)CC2.O=C(O)C(F)(F)F.O=C(O)C(F)(F)F	-3.711
CCCn1cnnc1CN(C)C(=O)C1CCC(=O)N(C2CCCC2)C1 (centres undefined)	-9.656
O=C(NCc1cccs1)C1CNCC12CCOCC2.O=C(O)C(F)(F)F (centres undefined)	1.102
NC(=O)C1CCN(C(=O)c2cc(Br)ccc2-n2cnnn2)CC1	120.4
O=C(NCc1ccco1)[C@@H]1CC[C@@H]2[C@@H](CCN2Cc2ccc(F)cc2)O1.O=C(O)C(F)(F)F	-0.4343
CCN(CC)CC1CN(Cc2ccc(C)s2)Cc2nccn2C1.O=C(O)C(F)(F)F.O=C(O)C(F)(F)F (centres undefined)	-7.962
COCCN1CC(Nc2nc(C(C)C)nc3c2cnn3C)CC1=O (centres undefined)	0.2406
CCN1CC[C@@]2(C(=O)N(C)C)CCN(C(=O)Cc3ccccc3)CC[C@@H]12.O=C(O)C(F)(F)F	0.7047
Cc1nc(C)c(C)c(N(C)CCCc2nccn2C)n1	1.22
O=C(NC1CC1)c1ccnc(N2CCOC(c3ccc(Cl)c(Cl)c3)C2)c1 (centres undefined)	-23.24
O=C(C1CCCO1)N1CCCC2(CCN(c3cccnc3)CC2)C1.O=C(O)C(F)(F)F (centres undefined)	111.1
CC(C)N1CCC2(CC1)CC(CC(N)=O)c1ccc(F)cc12.O=C(O)C(F)(F)F (centres undefined)	14.5
CCN1CC(C(=O)NCCCc2nc(C)c(C)s2)CC1=O (centres undefined)	-10.95
N#Cc1c(Cl)nsc1NCc1ccc(N2CCCC(C(N)=O)C2)cc1 (centres undefined)	6.894
CCOc1ncccc1C(=O)NCCN(CC)C1CC1	-2.077
O=C(CCOCC(F)(F)F)NS(=O)(=O)c1cccnc1	3.556
